Assay [1] in a line: ATG_TCF_b_cat_CIS: Attagene CIS-FACTORIAL HepG2 Assay for human T-Cell-Factor with beta-catenin (TCF/b-cat) (AID 2282965). The conditions noted are these: HepG2 TCF/beta-catenin cis-reporter transcription, actives raise or lower the signal. The procedure, abridged:
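HepG2, transient MRTU transfection, cis-element-driven reporters (endogenous TFs). 24 h compound exposure. Readout: reporter mRNA by RT-PCR + 6-FAM primer extension, HpaI digest, capillary electrophoresis. Gain/loss fit vs DMSO baseline.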

Assay [2] can be described thus: ATG_TAL_CIS: Attagene CIS-FACTORIAL HepG2 Assay for human TAL Basal Promoter (AID 2282966).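 Also: background control endpoint measuring basal TAL promoter reporter mRNA not a specific factor.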 The settings on record: HepG2 Attagene cis-factorial TAL promoter reporter; actives raise or lower the signal. The procedure, abridged: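 Readout: reporter mRNA, fluorescence by CE. System: HepG2, transient multi-reporter transfection, endogenous TF activity. Exposure: 24 h. Analysis: bidirectional, DMSO-normalized; background control.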

The nature of assay [3]: ATG_VDRE_CIS: Attagene CIS-FACTORIAL HepG2 Assay for human Vitamin D Receptor Element (VDRE) (AID 2282968). The settings on record: HepG2 VDRE cis-reporter transcription, actives raise or lower the signal. In a few lines:
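Transiently transfected HepG2 cells carrying cis-regulated reporter transcription units were exposed for 24 h. Reporter mRNA was measured by RT-PCR with fluorescent labelling and capillary electrophoresis, and fitted in both directions against DMSO.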

Assay [4] concerns the target Nuclear receptor subfamily 1 group I member 3 (Homo sapiens) (UniProt Q14994). The assay can be described thus: ATG_CAR_TRANS: Attagene TRANS-FACTORIAL HepG2 Assay for human Constitutive Androstane Receptor (CAR) (AID 2282969; active = hit-call score of the fitted dose curve at least 0.9, where 1 is the maximum;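 also: activators raise reporter mRNA above DMSO so AC50 marks induction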). The settings on record: HepG2 Attagene TRANS-FACTORIAL CAR reporter. In a few lines: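 HepG2 cells transiently transfected with GAL4-UAS reporter units; TRANS format reads activity of exogenous chimeric NR-Gal4 protein. After 24 h dosing, reporter mRNA quantified by RT-PCR, 6-FAM labelling and capillary electrophoresis; gain of signal fitted against DMSO.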

The target in assay [5] is Estrogen receptor (Homo sapiens) (UniProt P03372). The assay can be described thus: ATG_ERa_TRANS: Attagene TRANS-FACTORIAL HepG2 Assay for human Estrogen Receptor alpha (ERa) (AID 2282970; active = hit-call score of the fitted dose curve at least 0.9, where 1 is the maximum). The conditions noted are these: HepG2 Attagene TRANS ERa GAL4 reporter, mRNA. In a few lines: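 Transactivation via ERa-Gal4 chimera in HepG2; 24 hour incubation; reporter mRNA detected by fluorescence RT-PCR and capillary electrophoresis.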

Assay [6] concerns the target X-box-binding protein 1 (Homo sapiens) (UniProt P17861). The assay can be described thus: ATG_Xbp1_CIS: Attagene CIS-FACTORIAL HepG2 Assay for human X-box Binding Protein 1 (XBP1) (AID 2282972). The conditions noted are these: HepG2 XBP1 cis-element reporter, Attagene multiplex; actives raise or lower the signal. In a few lines: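 HepG2, transient MRTU transfection (cis-promoter driven), 24 h compound exposure. Total RNA → oligo(dT) RT → PCR → 6-FAM labeling → HpaI cut → CE. Bidirectional fit vs DMSO.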

Assay [7] in a line: ATG_M_19_TRANS: Attagene TRANS-FACTORIAL HepG2 Assay for M19 Transcription Factor (Internal Marker) (AID 2282974; active = hit-call score of the fitted dose curve at least 0.9, where 1 is the maximum). The settings on record: HepG2 Attagene TRANS-FACTORIAL M19 internal marker reporter. The procedure, abridged:
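Transfected HepG2 (GAL4-UAS MRTUs), 24 h compound, TriZol RNA, DNase-treated RT, reporter PCR, FAM label, HpaI digest, CE fluorescence; gain vs DMSO.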

A short description of assay [8]: ATG_GAL4_TRANS: Attagene TRANS-FACTORIAL HepG2 Assay for GAL4 (Internal Marker) (AID 2282976; active = hit-call score of the fitted dose curve at least 0.9, where 1 is the maximum). The conditions noted are these: HepG2 Attagene TRANS GAL4 internal marker reporter. The procedure, abridged: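 Fluorescence from capillary electrophoresis of labelled RT-PCR products quantifies reporter mRNA induction after 24 h dosing of HepG2 cells carrying transfected GAL4-UAS reporter transcription units. Vehicle DMSO serves as baseline.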

In assay [9] the target is Steroid hormone receptor ERR1 (Homo sapiens) (UniProt P11474). The assay can be described thus: ATG_ERRa_TRANS: Attagene TRANS-FACTORIAL HepG2 Assay for human Estrogen-Related Receptor alpha (ERRa) (AID 2282971; active = hit-call score of the fitted dose curve at least 0.9, where 1 is the maximum). The conditions noted are these: HepG2 Attagene TRANS reporter, ERRa transactivation. The procedure, abridged: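 HepG2 cells were transiently transfected with multiple GAL4-UAS reporter units, then dosed with compound for 24 h. Total RNA was reverse-transcribed, reporter cDNA PCR-amplified and fluorescently labelled, and fragments resolved by capillary electrophoresis; induction was compared with DMSO.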

Results filed as inconclusive are left out. The source made the active and inactive calls. The calls were made as follows, unless noted: active = hit-call score of the fitted dose curve at least 0.9, where 1 is the maximum; inactive = score below 0.9.

Sequence of X-box-binding protein 1 (Homo sapiens) (P17861 whole entry, looked up): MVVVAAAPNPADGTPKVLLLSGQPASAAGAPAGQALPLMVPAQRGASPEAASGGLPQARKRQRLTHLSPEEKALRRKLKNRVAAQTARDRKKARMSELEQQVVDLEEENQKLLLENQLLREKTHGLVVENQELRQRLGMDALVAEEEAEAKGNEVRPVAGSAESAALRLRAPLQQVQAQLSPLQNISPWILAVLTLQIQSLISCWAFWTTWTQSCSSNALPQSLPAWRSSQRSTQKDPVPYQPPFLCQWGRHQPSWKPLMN
Sequence of Estrogen receptor (Homo sapiens) (P03372 whole entry, looked up, the tested form may be a part): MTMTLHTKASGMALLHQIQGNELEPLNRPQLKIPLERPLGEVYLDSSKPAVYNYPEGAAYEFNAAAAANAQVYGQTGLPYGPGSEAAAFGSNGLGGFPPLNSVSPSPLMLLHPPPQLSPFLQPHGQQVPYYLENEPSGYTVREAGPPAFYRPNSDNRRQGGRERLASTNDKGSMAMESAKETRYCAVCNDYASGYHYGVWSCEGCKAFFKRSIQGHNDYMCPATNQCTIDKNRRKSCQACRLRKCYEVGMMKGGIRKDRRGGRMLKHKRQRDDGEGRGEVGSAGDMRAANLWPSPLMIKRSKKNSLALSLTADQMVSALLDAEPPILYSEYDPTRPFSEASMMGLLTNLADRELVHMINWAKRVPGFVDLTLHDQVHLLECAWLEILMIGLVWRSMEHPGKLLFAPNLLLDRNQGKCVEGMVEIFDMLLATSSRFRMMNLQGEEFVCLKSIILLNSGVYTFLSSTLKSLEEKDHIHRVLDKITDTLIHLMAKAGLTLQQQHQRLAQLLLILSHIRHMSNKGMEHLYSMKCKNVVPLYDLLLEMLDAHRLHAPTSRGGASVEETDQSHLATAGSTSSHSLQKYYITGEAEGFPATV
Sequence of Steroid hormone receptor ERR1 (Homo sapiens) (P11474 whole entry, looked up, the tested form may be a part): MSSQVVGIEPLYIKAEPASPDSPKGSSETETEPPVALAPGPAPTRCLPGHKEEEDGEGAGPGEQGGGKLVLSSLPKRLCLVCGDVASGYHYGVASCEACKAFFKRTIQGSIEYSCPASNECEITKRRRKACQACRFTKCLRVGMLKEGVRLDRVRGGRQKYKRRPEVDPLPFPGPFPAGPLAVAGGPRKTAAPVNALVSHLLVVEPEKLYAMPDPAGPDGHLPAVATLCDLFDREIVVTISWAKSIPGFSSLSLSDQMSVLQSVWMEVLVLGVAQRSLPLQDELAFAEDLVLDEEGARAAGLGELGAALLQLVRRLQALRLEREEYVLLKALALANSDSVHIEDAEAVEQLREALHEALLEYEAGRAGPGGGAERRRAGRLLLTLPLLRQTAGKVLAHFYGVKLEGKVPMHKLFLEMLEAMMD
Sequence of Nuclear receptor subfamily 1 group I member 3 (Homo sapiens) (Q14994 whole entry, looked up, the tested form may be a part): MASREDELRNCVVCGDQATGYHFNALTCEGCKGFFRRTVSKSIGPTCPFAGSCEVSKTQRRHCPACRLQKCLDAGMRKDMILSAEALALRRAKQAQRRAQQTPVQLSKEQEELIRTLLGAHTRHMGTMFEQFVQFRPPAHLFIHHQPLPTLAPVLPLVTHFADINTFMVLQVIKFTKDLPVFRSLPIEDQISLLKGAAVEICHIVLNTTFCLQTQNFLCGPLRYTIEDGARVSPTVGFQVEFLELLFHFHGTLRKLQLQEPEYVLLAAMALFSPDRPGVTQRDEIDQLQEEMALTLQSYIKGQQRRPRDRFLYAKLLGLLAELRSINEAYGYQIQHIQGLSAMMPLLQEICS

In the case of `CC/C=C\C#N`, the compound was called inactive in assay [1], in assay [2], in assay [3], in [4], in assay [5] and in [6]. Further, in [7], the compound was called inactive.
For the compound `Cc1ccccc1S`, the AC50 in assay [1] was 55.9 µM (active); in assay [6] it was 75.5 µM (active). The result in [2], in [3], in assay [4] and in [5] was inactive.
On to `CC(=O)Nc1cc(S(=O)(=O)O)cc2cc(S(=O)(=O)O)c(N=Nc3ccccc3)c(O)c12`, for which the outcome in [1], in assay [2], in [3], in assay [4], in [5] and in assay [6] was inactive. In [8], the result was inactive.
Consider `CCCCCC1CCC(=O)O1` (stereo not given), for which the call in [1], in [2], in assay [3], in assay [6], in [7] and in assay [8] was inactive.
Regarding `C=CCCCCCCCCC(=O)OCC`, the compound was classed as inactive in assay [1], in assay [2], in assay [3], in assay [5], in [9] and in [6]. The result in assay [8] was inactive.
As for `c1ccc(Cc2ccccc2)cc1`, the call in assay [1], in assay [2], in assay [3], in [5], in assay [6] and in assay [7] was inactive. In addition, the compound was classed as inactive in [8].
In the case of `CN(C)c1ccc(C=O)cc1`, the compound was classed as inactive in assay [1], in assay [2], in assay [3], in assay [5], in assay [9] and in assay [6]. Moreover, the result in assay [8] was inactive.
For `[Cu+]`, the result in assay [1], in [2], in assay [5] and in assay [6] was inactive.
For `c1ccc2scnc2c1`, the compound was classed as inactive in assay [1], in assay [2], in assay [3], in assay [5], in [6] and in assay [8].
For `Cc1cc(O)c(C)c(C)c1O`, the compound was called inactive in assay [1], in [2], in assay [4], in assay [9] and in [6]. Further, the AC50 in assay [5] is 21.2 µM (active).
For `C1CCCNCC1`, the compound was classed as inactive in [1], in [2], in [4], in assay [6] and in assay [8].
Regarding `O=C(O)c1cccc(Cl)n1`, the call in assay [1], in assay [2], in assay [3], in assay [5], in [6] and in assay [7] was inactive.
Consider `C=C(C)C(=O)OCCOCCOC(=O)C(=C)C`, for which the result in [1], in assay [2], in assay [3], in assay [6], in assay [7] and in assay [8] was inactive.
In the case of `CC(=O)N(C)C`, the compound was called inactive in assay [1], in assay [2], in [9], in [6], in assay [7] and in assay [8].
Consider `CCCCCCCOC(C)=O`, for which the result in assay [1], in assay [2], in assay [3] and in [6] was inactive. Besides, the AC50 in assay [5] was 17.6 µM (active).
Turning to `COc1ccccc1NC(=O)CC(C)=O`, the compound was classed as inactive in assay [1], in [2], in assay [4], in assay [6], in assay [7] and in [8]. The concentration at half-maximal activity (AC50) in assay [3] was 68.2 µM (active).
Regarding `C1=COCCC1`, the call in assay [1], in [2], in assay [3], in assay [5] and in [6] was inactive.
For the compound `CC(=O)c1ccc(C)cc1`, the call in assay [1], in assay [2], in assay [3], in [4], in assay [5] and in assay [6] was inactive. In addition, the result in [8] was inactive.
With `CCOc1ccc(NC(C)=O)cc1`, the outcome in assay [1], in assay [2], in assay [3], in assay [6] and in assay [8] was inactive.
Consider `Cc1cccc(O)c1`, for which the compound was called inactive in assay [1], in assay [2], in assay [4], in assay [5] and in assay [6].
For the compound `C=C(C)C(=O)OCCC[Si](OC)(OC)OC`, the compound was called inactive in assay [1], in assay [2], in assay [5] and in assay [6].
For `C=CC(O)CCCCC` (stereo not given), the AC50 in assay [1] was 27 µM (active); in assay [3], 48.4 µM (active); in [6] it was 48.1 µM (active). Further, the result in assay [2], in assay [9] and in assay [7] was inactive.
As for `N#CCCNCCC#N`, the outcome in [1], in [2], in assay [3], in assay [4], in assay [5] and in [6] was inactive. The compound was called inactive in assay [8].
`CNC(=C[N+](=O)[O-])NCCSCc1ccc(CN(C)C)o1`: the compound was called inactive in assay [1], in assay [2], in assay [3], in [6], in assay [7] and in assay [8].
In the case of `CCCCOCCOCCO`, the call in [1], in [2], in assay [3], in assay [5], in [6] and in [7] was inactive. Also, the outcome in assay [8] was inactive.
Take `S=c1[nH][nH]c(=S)s1`: the compound was called inactive in [1], in assay [2], in assay [3], in assay [6], in assay [7] and in assay [8].
On to `CCC(C)COC(=O)CC(C)C` (stereo not given), for which the outcome in [1], in [2], in assay [3], in assay [4], in assay [5] and in assay [6] was inactive. The result in assay [7] and in assay [8] was inactive.
`CCCC[N+](C)(CCCC)CCCC`: the result in assay [1], in assay [2], in [3], in [4], in [6] and in assay [7] was inactive. For the same compound, the compound was called inactive in [8].
`CC(O)CNCC(C)O` (stereo not given): the compound was classed as inactive in assay [1], in assay [2], in [3], in [4], in [6] and in assay [8].
For the compound `O=Cc1ccccc1O`, the compound was classed as inactive in assay [1], in [2], in assay [3], in assay [4], in assay [6] and in assay [7].
For `CCOC(=O)CCCCCCCCC(=O)OCC`, the result in [1], in assay [2], in assay [3], in assay [5], in assay [6] and in assay [7] was inactive. Moreover, the compound was called inactive in assay [8].

In general, AC50 refers to the concentration giving half of the maximal activity seen.

Source of the values: PubChem BioAssay (EPA / NIEHS).
